# The source made the active and inactive calls. The call rests on the fitted dose curve; in most records, active means well fitted curve in the direction sought with a large enough effect; inconclusive means small, poorly fitted or top-dose-only effect, or effect the other way, or another doubt; inactive means no such curve, though single readings can be large or run the other way.
# Experiment: qHTS for inhibitors of adenylyl cyclases using a fission yeast platform: a pilot screen against the NCATS LOPAC library (AID 1347410)
# Settings: S. pombe CHP2027, fbp1-GFP fluorescence, 18 h, yeast expressing mammalian AC9 and human GNAS; series mostly up to 57.5 µM; activity, positive = inhibition (GFP gain): at the top concentration
# From the text: PI: Charles S. Hoffman Ph.D
# Boston College, 140 Commonwealth Ave., Chestnut Hill, MA
# Assay Development and Screening Technology Laboratory (ADST)
# National Center for Advancing Translational Sciences (NCATS), Rockville, MD
# National Institute of Health (NIH), Bethesda, Maryland
# The fission yeast Schizosaccharomyces pombe uses a cAMP signaling pathway to link glucose-sensing to Protein Kinase A activity in order to regulate cell growth, sexual development, gluconeogenesis, and exit from stationary phase. Here, we describe the successful functional expression of all ten mammalian adenylyl cyclase (AC) genes, along with the human GNAS G-alpha gene in this organism. By measuring expression of a PKA-repressed fbp1-GFP reporter together with direct measurements of intracellular cAMP levels, one can detect both basal AC activity from all ten AC genes as well as GNAS-stimulated activity from eight of the nine transmembrane ACs (tmACs; AC2-AC9).
# Further confirmation and validation of active compounds lead to the identification of diphenyleneiodonium chloride (DPI) as an inhibitor of basal AC activity. This fluorescence based fbp1-GFP-GNAS screening technology could facilitate the development of therapeutic compounds that target GNAS or the ACs, an area in which there is significant unmet need.
# The gain-of-signal output is not substantially affected by cytotoxic compounds within the library.
# Getz RA, et al., A fission yeast platform for heterologous expression of mammalian adenylyl cyclases and high throughput screening, Cellular Signaling, 2019, 60: 114-121. doi.org/10.1016/j.cellsig.2019.04.010.
# PROTOCOL TABLE (as described by Inglese J, Shamu CE and Guy RK. 2007)
# SEQUENCE No. (e.g., 1, 2, 3, etc.); […] (e.g., Cells, Incubation, Reagent, etc.); VALUE; DESCRIPTION.
# 1; Dispense growth medium; 2 uL; black, clear bottom, low base, 1536-well Aurora assay plate.
# 2; Compounds and control; 23 nL; Kalypsis pin tool (Wako USA) equipped with a 1536-well pin head to transfer to the assay plates.
# 3; Dispense yeast cells; 2 uL; CHP2027 cells.
# 4; Incubation; 18 hours (dark at 30C); Non-humidified microbial incubator.
# 5; Detector; 425V; Fluorescence; laser scanning cytometry.
# NOTES (numbers refer to Sequence numbers above)
# 1. S. pombe growth medium EMM containing histidine, lysine, and uracil was initially dispensed into the assay plate to avoid yeast contamination using a Multidrop Combi dispenser (Thermo Fisher Scientific).
# 2. 10 mM stock solution of DPI (Sigma-Aldrich D2926) dissolved in DMSO was used as a 16-point dose response positive control, while 1.11 mM DPI stock solution was used as a single point max response positive control. Solvent DMSO was used as the negative control. Control DPI was transferred as a single-dose (column 3; rows 1-32; 1.11 mM stock), and multi-dose (column 4; rows 1-32; 10mM stock; 1:1.5 dilution; 16pnt titration) positive controls. Vehicle control DMSO was pinned into column 1-2, rows 1-32. Lopac compounds were pinned into columns 5-48 resulting to a final concentration range 57 µM to 78.4 nMControl DPI stock (10 mM) was prepared by dissolving 10 mg in 3.18 mL DMSO; while 1.11 mM DPI stock was prepared by mixing 100 uL of 10 mM DPI with 800 uL DMSO. To create the control plates, we initially start with a 384-well compound working plate. With a repeater pipette, (a.) 16 uL/well of 1.11 mM DPI was added to column 3; (b.) 16 uL/well of DMSO was added into rows 2-16 of column 4; (c.) 50 uL/well of DPI added to rows 1 and 2 of column 4; (d.) 32 uL serial dilution (two-thirds-fold) from rows 2 to 16 of column 4 with manual pipette. From the 384-well compound working plate, 7 uL of respective control compound was transferred to respective columns of the 1536-well compound plate using a multichannel pipette.
# 3. S. pombe CHP2027 (AC9-GNAS-PDE4D2) expressing fbp1-GFP cells were grown at 30C in EMM medium containing histidine, lysine, and uracil. […]
row,Structure (SMILES),"activity, positive = inhibition (GFP gain)"
1,C1CCc2nnnn2CC1,0.109% (inactive)
2,CC1(C)CCC(NC(=O)[C@@H](N)CCC(=O)O)CC1,-0.438% (inactive)
3,CC(C)COC(=O)OCN1C(=O)CN(CCN2CC(=O)N(COC(=O)OCC(C)C)C(=O)C2)CC1=O,-0.438% (inactive)
4,CC(CCc1ccccc1)NCC(O)c1ccc(O)c(C(N)=O)c1 (centres undefined),-0.438% (inactive)
5,COc1cc2c(cc1O)CC[C@@H]1[C@@H]2CC[C@]2(C)[C@@H](O)CC[C@@H]12,-0.007% (inactive)
6,C[N+]1(CCCCC[N+]2(C)CCCC2)CCCC1,0.16% (inactive)
7,CCC(NC(C)C)C(O)c1ccc(O)c(O)c1 (centres undefined),0.253% (inactive)
8,CCCn1c(=O)[nH]c(=O)c2[nH]cnc21,0.698% (inactive)
9,CC(=O)O[C@H]1C[C@@H]2CC[C@@H]3[C@H](CC[C@@]4(C)[C@H]3C[C@H]([N+]3(C)CCCCC3)[C@@H]4OC(C)=O)[C@@]2(C)C[C@@H]1[N+]1(C)CCCCC1,-0.438% (inactive)
10,Nc1cc(Cl)c(NC2=NCCN2)c(Cl)c1,-0.438% (inactive)
11,CC[C@H](C)C(=O)O[C@H]1CCC=C2C=C[C@H](C)[C@H](CC[C@@H]3C[C@@H](O)CC(=O)O3)[C@H]21,4.92% (inactive)
12,N[C@@H](Cc1cnc[nH]1)C(=O)O,-0.438% (inactive)
13,CN1C2CCC1CC(OC(=O)c1c[nH]c3ccccc13)C2 (centres undefined),0.633% (inactive)
14,C[C@]12CC[C@@H]3c4ccc(O)cc4CC[C@H]3[C@@H]1CC[C@@H]2O,-0.0719% (inactive)
15,O=C1CCC(c2ccc(-n3ccnc3)cc2)=NN1,-0.0951% (inactive)
16,CCCC1O[C@@H]2C[C@H]3[C@@H]4CCC5=CC(=O)C=C[C@]5(C)[C@H]4[C@@H](O)C[C@]3(C)[C@]2(C(=O)CO)O1 (some centres undefined),0.0626% (inactive)
17,CNCCC(Oc1ccccc1C)c1ccccc1 (centres undefined),0.875% (inactive)
18,CC(C)C[C@H]1C(=O)N2CCC[C@H]2[C@]2(O)O[C@](NC(=O)[C@@H]3C=C4c5cccc6[nH]c(Br)c(c56)C[C@H]4N(C)C3)(C(C)C)C(=O)N12,-0.438% (inactive)
19,O=C(O)c1cc2cc(Cc3cccnc3)ccc2o1,-0.438% (inactive)
20,COC(=O)[C@H]1[C@H]2C[C@H]3c4[nH]c5ccccc5c4CCN3C[C@H]2CC[C@@H]1O,-0.438% (inactive)
21,N[C@H](CO)C(=O)O,-0.438% (inactive)
22,C[C@@H]1C(=O)NC2=Nc3cccc(Cl)c3CN21,-0.438% (inactive)
23,CNCCC=C1c2ccccc2CCc2ccccc21,-0.438% (inactive)
24,Oc1ccc(O)cc1,0.202% (inactive)
